# Test results taken from the supplement of paper PMC4466140.
# Molecular target: AgAbp1
# Assay: SPOT peptide array binding signal intensity (averaged, normalized) (arbitrary units (background-subtracted, floor 0; scale differs between SH3 domains)); higher = stronger binding of the SH3 domain to the peptide
# In short: (§1)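 Detection of bound protein relied on anti-GST antibody, an HRP anti-mouse secondary and luminol, with imaging and quantification in Genespotter. The bound protein was GST-fused SH3 domains from four yeast species, incubated at 10 μg/ml overnight at 4°C in TBS-based blocking buffer on cellulose membranes carrying synthetic 15-mer peptides with cysteines replaced by serines. Binding signal is normalized, background-subtracted spot intensity averaged over replicates, in arbitrary units that differ between domains.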
row,Binder,SPOT peptide array binding signal intensity
1,LPMNIQPDLPPRKIM,11.5

# Molecular target: AgBbc1
# Assay: as above
# In short: as §1
row,Binder,SPOT peptide array binding signal intensity
1,LPMNIQPDLPPRKIM,73.8

# Molecular target: AgBem1-D1
# Assay: as above
# In short: as §1
row,Binder,SPOT peptide array binding signal intensity
1,LPMNIQPDLPPRKIM,263

# Molecular target: AgBzz1-D1
# Assay: as above
# In short: as §1
row,Binder,SPOT peptide array binding signal intensity
1,LPMNIQPDLPPRKIM,≤ 0

# Molecular target: AgBzz1-D2
# Assay: as above
# In short: as §1
row,Binder,SPOT peptide array binding signal intensity
1,LPMNIQPDLPPRKIM,5

# Molecular target: AgCyk3
# Assay: as above
# In short: as §1
row,Binder,SPOT peptide array binding signal intensity
1,LPMNIQPDLPPRKIM,6

# Molecular target: AgFus1
# Assay: as above
# In short: as §1
row,Binder,SPOT peptide array binding signal intensity
1,LPMNIQPDLPPRKIM,301

# Molecular target: AgHof1
# Assay: as above
# In short: as §1
row,Binder,SPOT peptide array binding signal intensity
1,LPMNIQPDLPPRKIM,109

# Molecular target: AgHse1
# Assay: as above
# In short: as §1
row,Binder,SPOT peptide array binding signal intensity
1,LPMNIQPDLPPRKIM,139

# Molecular target: AgLsb1
# Assay: as above
# In short: as §1
row,Binder,SPOT peptide array binding signal intensity
1,LPMNIQPDLPPRKIM,904

# Molecular target: AgLsb4
# Assay: as above
# In short: as §1
row,Binder,SPOT peptide array binding signal intensity
1,LPMNIQPDLPPRKIM,3030

# Molecular target: AgMyo5
# Assay: as above
# In short: as §1
row,Binder,SPOT peptide array binding signal intensity
1,LPMNIQPDLPPRKIM,≤ 0

# Molecular target: AgNbp2
# Assay: as above
# In short: as §1
row,Binder,SPOT peptide array binding signal intensity
1,LPMNIQPDLPPRKIM,152

# Molecular target: AgRvs167
# Assay: as above
# In short: as §1
row,Binder,SPOT peptide array binding signal intensity
1,LPMNIQPDLPPRKIM,525

# Molecular target: AgSho1
# Assay: as above
# In short: as §1
row,Binder,SPOT peptide array binding signal intensity
1,LPMNIQPDLPPRKIM,218

# Molecular target: AgSla1-D1-D2
# Assay: as above
# In short: as §1
row,Binder,SPOT peptide array binding signal intensity
1,LPMNIQPDLPPRKIM,≤ 0

# Molecular target: AgSla1-D3
# Assay: as above
# In short: as §1
row,Binder,SPOT peptide array binding signal intensity
1,LPMNIQPDLPPRKIM,2.5

# Molecular target: CaAbp1-D1
# Assay: as above
# In short: as §1
row,Binder,SPOT peptide array binding signal intensity
1,LPMNIQPDLPPRKIM,63.5

# Molecular target: CaAbp1-D2
# Assay: as above
# In short: as §1
row,Binder,SPOT peptide array binding signal intensity
1,LPMNIQPDLPPRKIM,59.5

# Molecular target: CaBbc1
# Assay: as above
# In short: as §1
row,Binder,SPOT peptide array binding signal intensity
1,LPMNIQPDLPPRKIM,423

# Molecular target: CaBem1-D1
# Assay: as above
# In short: as §1
row,Binder,SPOT peptide array binding signal intensity
1,LPMNIQPDLPPRKIM,42

# Molecular target: CaBzz1-D1
# Assay: as above
# In short: as §1
row,Binder,SPOT peptide array binding signal intensity
1,LPMNIQPDLPPRKIM,290

# Molecular target: CaBzz1-D2
# Assay: as above
# In short: as §1
row,Binder,SPOT peptide array binding signal intensity
1,LPMNIQPDLPPRKIM,98.2

# Molecular target: CaCyk3
# Assay: as above
# In short: as §1
row,Binder,SPOT peptide array binding signal intensity
1,LPMNIQPDLPPRKIM,15

# Molecular target: CaFus1
# Assay: as above
# In short: as §1
row,Binder,SPOT peptide array binding signal intensity
1,LPMNIQPDLPPRKIM,1460

# Molecular target: CaHof1
# Assay: as above
# In short: as §1
row,Binder,SPOT peptide array binding signal intensity
1,LPMNIQPDLPPRKIM,≤ 0

# Molecular target: CaHse1
# Assay: as above
# In short: as §1
row,Binder,SPOT peptide array binding signal intensity
1,LPMNIQPDLPPRKIM,224

# Molecular target: CaLsb1
# Assay: as above
# In short: as §1
row,Binder,SPOT peptide array binding signal intensity
1,LPMNIQPDLPPRKIM,16.2

# Molecular target: CaLsb4
# Assay: as above
# In short: as §1
row,Binder,SPOT peptide array binding signal intensity
1,LPMNIQPDLPPRKIM,7000

# Molecular target: CaMyo5
# Assay: as above
# In short: as §1
row,Binder,SPOT peptide array binding signal intensity
1,LPMNIQPDLPPRKIM,60

# Molecular target: CaNbp2
# Assay: as above
# In short: as §1
row,Binder,SPOT peptide array binding signal intensity
1,LPMNIQPDLPPRKIM,410

# Molecular target: CaRvs167
# Assay: as above
# In short: as §1
row,Binder,SPOT peptide array binding signal intensity
1,LPMNIQPDLPPRKIM,1050

# Molecular target: CaRvs167-3
# Assay: as above
# In short: as §1
row,Binder,SPOT peptide array binding signal intensity
1,LPMNIQPDLPPRKIM,0.5

# Molecular target: CaSho1
# Assay: as above
# In short: as §1
row,Binder,SPOT peptide array binding signal intensity
1,LPMNIQPDLPPRKIM,799

# Molecular target: CaSla1-D1-D2
# Assay: as above
# In short: as §1
row,Binder,SPOT peptide array binding signal intensity
1,LPMNIQPDLPPRKIM,409

# Molecular target: CaSla1-D3
# Assay: as above
# In short: as §1
row,Binder,SPOT peptide array binding signal intensity
1,LPMNIQPDLPPRKIM,242

# Molecular target: ScAbp1
# Assay: as above
# In short: as §1
row,Binder,SPOT peptide array binding signal intensity
1,LPMNIQPDLPPRKIM,16
